Sampled rows, rich in hits. Any-hit rate of the full collection: about 3.1%.
ELG1 repair inh: blocks ELG1-dependent DNA repair in HEK293T cells; HEK293T ELG1-luciferase reporter, luminescence, 16 h; DNA damage induced by 5-fluorouridine; 2.3% of 330,000 active; Potency, µM (top dose mostly 46.1 µM), for inactives: at the top dose activity change, negative = inhibition, most hits filed as inhibitors; note: potency is the fitted concentration of half-maximal effect; % is set by controls: 0 for no effect and ±100 for the full control effect; nearly all actives have a fitted effect of over 55% in size
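HEK293T cells expressing luciferase-tagged ELG1 (2,000/well) received 5-Fluorouridine plus compound or DMSO for 16 hr at 37 °C. Luciferase was read by ONE-Glo luminescence after 30 min at room temperature.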
Nrf2 activator: activators of Nrf2 (ARE) signaling; AREc32 ARE-luciferase reporter (MCF7-derived line), luminescence, 24 h; Potency, µM (series often up to 46.1 µM), for inactives: at the highest dose activation, actives largely listed as activators; 0.31% of 410,000 active; note: potency is the fitted concentration of half-maximal effect; % of control where 0% means no effect; nearly all actives have a fitted effect of over 65% in size
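Reporter line AREc32 (ARE-Fluc), seeded overnight in OPTI-MEM with 5% FBS; compound pin-transferred, 24 hr at 37 deg C, 5% CO2; luminescent read-out.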
BRCA1 expr up: activators of BRCA1 expression | 1.1% of 380,000 active | MCF7-BRCA1-FFLuc reporter, luminescence, 48 h; response scale: scaled: vehicle 0%, 10 µM genistein 100% | Potency, µM (titrated, usually from 46.1 µM), inactives show top-dose activation, actives largely listed as activators; note: potency is the fitted concentration of half-maximal effect; nearly all actives have a fitted effect of over 80% in size
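Cells: MCF7-BRCA1-FFLuc, 2000/well. Exposure: 48 h, 37 °C, 5% CO2. Read: luminescence, 15 min post-substrate. Controls: genistein 10 microM (maximal activation), DMSO (neutral).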
IL-2 act: activates IL-2 in a cell-based reporter assay | IL-2 activation reporter assay, cell-based qHTS; stimulated with anti-CD3/CD4/CD28 beads; in transgenic mouse T cells | activation, % (series mostly up to about 46 µM) | AID 652025 | 0.065% of 360,000 active; in the data active = activation above about 50%; inconclusive = mostly about 30% to 49%; note: 0% is about no effect
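Screening format: compound pinned onto unstimulated transgenic mouse T cells, 60 min incubation, then anti-CD3/anti-CD4/anti-CD28 bead stimulation for 18 hours at 37 degrees C, followed by EGFP and DsRed detection.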
ELG1 FLuc counter: luciferase inhibition in cell-free luciferin readout for ELG1 hits. shares compounds with ELG1 repair inh. cell-free firefly luciferase luminescence counter-screen, ViewLux. Potency, µM (titrated, usually from 46.1 µM), without a hit: top-dose activity change, negative = inhibition, most hits filed as inhibitors. 3% of 350 active. AID 624247; note: potency is the fitted concentration of half-maximal effect; % is set by controls: 0 for no effect and ±100 for the full control effect
ELG1 Luc conf: confirmation of human ELG1-dependent DNA repair inhibitors; shares compounds with ELG1 repair inh; HEK293T ELG1-luciferase levels, luminescence; cells co-treated with 5-fluorouridine; Potency, µM (titrated, usually from 46.1 µM), without a hit: at the highest dose activity change, negative = inhibition, hits mostly inhibitors; 68% of 670 active; AID 624248; note: potency is the fitted concentration of half-maximal effect; % is set by controls: 0 for no effect and ±100 for the full control effect; nearly all actives have a fitted effect of over 55% in size
ELG1-Luc MMS: inhibits ELG1-dependent repair under MMS stimulation in HEK293T cells; shares compounds with ELG1 repair inh; HEK293T luciferase-tagged ELG1 level, MMS stimulated; Potency, µM (doses to about 46.1 µM), inactives show at the top dose activity change, negative = inhibition, hits mostly inhibitors; 53% of 670 active; note: potency is the fitted concentration of half-maximal effect; % is set by controls: 0 for no effect and ±100 for the full control effect; nearly all actives have a fitted effect of over 60% in size
ELG1 5FU viab: confirmation of ELG1 repair inhibitors: viability with 5FU. shares compounds with ELG1 repair inh. cell viability with 5-FU, ELG1-dependent repair. Potency, µM (highest dose often 46.1 µM), for inactives: at the highest dose activity change, negative = viability loss, usual class: cytotoxic. 670 tested, under 10 active. AID 624250;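 note: ELG1-luc HEK293T cells cotreated with 5-fluorouridine at 10 µM final; potency is the fitted concentration of half-maximal effect; viability measured 16 h after compound addition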
ELG1 MMS cell: confirmation of ELG1 repair inhibitors: viability with MMS; 33% of 670 active; Potency, µM (series often up to 46.1 µM), for the others: at the highest dose activity change, negative = viability loss, actives largely listed as cytotoxic; Cell viability with MMS, ELG1-dependent DNA repair; shares compounds with ELG1 repair inh;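 note: ELG1-luc HEK293T cells co-treated with 10 µM MMS; potency is the fitted concentration of half-maximal effect; viability read 16 h after compound addition; % is set by controls: 0 for no effect and ±100 for the full control effect; nearly all actives have a fitted effect of over 60% in size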
Cell viab unstim: unstimulated viability counter-screen for ELG1 repair hits | shares compounds with ELG1 repair inh | Potency, µM (top dose mostly 45.9 µM), for the others: at the highest dose activity change, negative = loss of viability, hits mostly cytotoxic | 8% of 900 active | cell viability counter-screen, unstimulated, luminescence;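 note: potency is the fitted concentration of half-maximal effect; compound exposure lasted 16 hours before reading; % is set by controls: 0 for no effect and ±100 for the full control effect; nearly all actives have a fitted effect of over 55% in size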
FLuc enzyme: counter-screen for ELG1 repair inhibitors: firefly luciferase inhibition. shares compounds with ELG1 repair inh. purified firefly luciferase, luminescence counter-screen. Potency, µM (titrated, usually from 57.5 µM), for the others: at the highest dose activity, negative = inhibition, hits mostly inhibitors. 10% of 350 active. AID 624253; note: potency is the fitted concentration of half-maximal effect; % is set by controls: 0 for no effect and ±100 for the full control effect
Active calls of the source: *; ! = a repeat was not active; [ ] = dose if it differs, or a comment. Unless noted, calls come from the whole dose curve; as a rule, active = well fitted curve in the direction sought with a large enough effect; inconclusive = small, poorly fitted or top-dose-only effect, or another doubt; inactive = no such curve, though single readings can be large; an effect the other way counts as inactive or inconclusive.

How did C[C@H](CO)N1C[C@H](C)[C@@H](CN(C)C(=O)Nc2ccc(C(F)(F)F)cc2)Oc2c(NC(=O)Nc3ccccc3)cccc2C1=O do in these assays?
ELG1 repair inh: 0.52µM*; Nrf2 activator: 0%; BRCA1 expr up: -70%; IL-2 act: 0; ELG1 FLuc counter: -11%; ELG1 Luc conf: 6.3µM*; ELG1-Luc MMS: -13%; ELG1 5FU viab: inconclusive; ELG1 MMS cell: -7%; Cell viab unstim: inconclusive; FLuc enzyme: inconclusive

Results for COC(=O)C1C(=O)C=C(N2CCOCC2)CC1(C)C (centres undefined) ?
ELG1 repair inh: 4.1µM*; Nrf2 activator: 0%; BRCA1 expr up: -12%; IL-2 act: 1; ELG1 Luc conf: 25%; ELG1-Luc MMS: 32%; ELG1 5FU viab: -1%; ELG1 MMS cell: -1%; Cell viab unstim: -1%

Results for COc1cccc(NC(=O)CSc2nnc(-c3ccc(C)cc3)o2)c1 ?
ELG1 repair inh: inconclusive; Nrf2 activator: -1%; BRCA1 expr up: inconclusive; IL-2 act: -2; Cell viab unstim: 1%

What do the screens show for `Cc1cc(NNC(=O)Nc2cccc(Cl)c2)nc2c1c(C)nn2C`?
ELG1 repair inh: 0.73µM*; ELG1 FLuc counter: -8%; ELG1 Luc conf: inconclusive; ELG1-Luc MMS: 0.79µM*; ELG1 5FU viab: -2%; ELG1 MMS cell: 1µM*; Cell viab unstim: -10%; FLuc enzyme: -1%

How did CC1CCc2nc(N)c(C#N)c(-c3cccnc3)c2C1 (centres undefined) do in these assays?
ELG1 repair inh: 1.2µM*; Nrf2 activator: -2%; BRCA1 expr up: 0%; IL-2 act: 3; ELG1 Luc conf: 1.6µM*; ELG1-Luc MMS: 14µM*; ELG1 5FU viab: 3%; ELG1 MMS cell: 22µM*; Cell viab unstim: -2%

Results for CC(=O)c1c(C)[nH]c(C(=O)Nc2cccc(S(=O)(=O)N3CCCC3)c2)c1C ?
ELG1 repair inh: inconclusive; Nrf2 activator: 21%; BRCA1 expr up: -68%; IL-2 act: 0; Cell viab unstim: inconclusive

Results for CCn1c(SCC(=O)NCc2cccs2)nnc1-c1ccncc1 ?
ELG1 repair inh: 1%; Nrf2 activator: 0%; BRCA1 expr up: 18%; IL-2 act: -1

Results for Cc1ccc(C)c(N2CCN(C(=O)CCS(=O)(=O)c3ccc4c(c3)NC(=O)C(C)S4)CC2)c1 (centres undefined) ?
ELG1 repair inh: 4.6µM*; Nrf2 activator: 0%; BRCA1 expr up: -48%; IL-2 act: -1; ELG1 Luc conf: 13µM*; ELG1-Luc MMS: 2µM*; ELG1 5FU viab: inconclusive; ELG1 MMS cell: 2µM*; Cell viab unstim: inconclusive

Results for COc1ccc(-c2cc(C)no2)cc1S(=O)(=O)N1CCN(c2cccc(C)c2)C(C)C1 (centres undefined) ?
ELG1 repair inh: 3.3µM*; Nrf2 activator: 0%; BRCA1 expr up: 0%; IL-2 act: 0; ELG1 Luc conf: 13µM*; ELG1-Luc MMS: 3.1µM*; ELG1 5FU viab: -7%; ELG1 MMS cell: 4µM*; Cell viab unstim: inconclusive

Results for COc1ccc(-c2nc3ccccc3n3c(-c4cccc(C)c4)c4c(=O)n(C)c(=O)n(C)c4c23)cc1 ?
Nrf2 activator: -1%

How did COc1ccc(OCC(=O)Nc2ccc(-c3nc4cc(C)c(C)cc4o3)cc2)cc1 do in these assays?
Nrf2 activator: 0%; BRCA1 expr up: -28%; ELG1 FLuc counter: 57%; Cell viab unstim: inconclusive; FLuc enzyme: 15µM*!

How did CC(C)(C)N1C(=O)c2ccccc2NC(=O)C1C(=O)NCc1ccco1 (centres undefined) do in these assays?
IL-2 act: 1

Results for N#C/C(=C\c1cccnc1)c1ccccn1 ?
ELG1 repair inh: inconclusive; Nrf2 activator: 3%; BRCA1 expr up: 50%; IL-2 act: -2; ELG1 FLuc counter: 44%; Cell viab unstim: 4%; FLuc enzyme: -3%

What do the screens show for `CCOC(=O)CCSc1nc(N2CCOCC2)c2c(c1C#N)CC(C)(C)OC2`?
ELG1 repair inh: 1µM*; Nrf2 activator: 0%; BRCA1 expr up: -13%; IL-2 act: 0; ELG1 FLuc counter: 14%; ELG1 Luc conf: 4.5µM*; ELG1-Luc MMS: 9%; ELG1 5FU viab: inconclusive; ELG1 MMS cell: 11%; Cell viab unstim: 1%; FLuc enzyme: 3%

How did COc1ccc(/C=C/c2onc(C)c2S(=O)(=O)N2CCC(C(=O)N3CCCCCC3)CC2)cc1 do in these assays?
ELG1 repair inh: 2.6µM*; Nrf2 activator: 2%; BRCA1 expr up: -26%; IL-2 act: -4; ELG1 Luc conf: 3.1µM*; ELG1-Luc MMS: 16µM*; ELG1 5FU viab: inconclusive; ELG1 MMS cell: -12%; Cell viab unstim: -16%

Results for Cc1ccc(-n2nc3c(=O)n(CC(=O)NCCc4ccccc4C)nc(C)c3c2C)cc1 ?
ELG1 repair inh: 3.7µM*; Nrf2 activator: 0%; BRCA1 expr up: -22%; IL-2 act: -4; ELG1 Luc conf: inconclusive; ELG1-Luc MMS: 10µM*; ELG1 5FU viab: -13%; ELG1 MMS cell: 10µM*; Cell viab unstim: inconclusive

What do the screens show for `Cc1csc(SCC(=O)Nc2cccc3nsnc23)n1`?
ELG1 repair inh: 2.6µM*; Nrf2 activator: 6%; BRCA1 expr up: -1%; IL-2 act: 0; ELG1 Luc conf: 2.8µM*; ELG1-Luc MMS: inconclusive; ELG1 5FU viab: -10%; ELG1 MMS cell: -5%; Cell viab unstim: -19%

Compound activity from PubChem.
